In the library only some 0.87% were active in any assay of this set; here they are far more common.
GCN5L2 inh-1 = qHTS Assay for Inhibitors of GCN5L2. Histone acetyltransferase KAT2A (Homo sapiens), Q92830. GCN5L2 HAT assay, ThioGlo1 CoA-SH fluorescence. Potency, µM (doses to about 58.9 µM), usual class: inhibitors. 390,000 compounds, 0.21% hits
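qHTS, 1536-well. 20nM enzyme, pH 7.5 HEPES/EDTA/Tween-20 buffer; 15 min compound preinc., RT. Start: 75uM H3(1-25), 70uM AcCoA, 50uM ThioGlo1. Read Ex340/Em540 at t=0 (autofluorescence flag) and t=20 min.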
APEX1 inh = qHTS Assay for Inhibitors of the Human Apurinic/apyrimidinic Endonuclease 1 (APE1); recombinant APE1, TAMRA/BHQ-2 abasic DNA cleavage fluorescence; Potency, µM (titrated, usually from 65.8 µM), actives largely listed as inhibitors; 350,000 compounds, 0.35% hits; AID 2517, 2012; note: nearly all actives have a fitted effect of over 55% in size
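APE1 at 0.75 nM preincubated 15 min at room temperature with compound. Reaction then started with 50 nM double-stranded THF-abasic substrate labelled with TAMRA/BHQ-2, and 525/598 nm fluorescence read kinetically. Activity taken as third-minus-first read difference, normalized to DMSO and NSC13755 controls.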
BLM helicase inh = qHTS Assay for Inhibitors of Bloom's syndrome helicase (BLM); Potency, µM (highest dose often 56.1 µM), hits mostly inhibitors; 350,000 compounds, 0.2% hits; RecQ-like DNA helicase BLM (Homo sapiens), P54132; AID 2528, 2010; recombinant BLM DNA unwinding, fluorescence dequenching; note: nearly all actives have a fitted effect of over 35% in size
RECQ1 inh-1 = qHTS Assay for Inhibitors of RecQ-Like Dna Helicase 1 (RECQ1); ATP-dependent DNA helicase Q1 (Homo sapiens), P46063; RECQ1 DNA unwinding, red fluorescence kinetic read; Potency, µM (highest dose often 57.3 µM), hits mostly inhibitors; 240,000 compounds, 0.54% hits; note: nearly all actives have a fitted effect of over 30% in size
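RECQ1T1 50 nM; forked duplex (20 bp + 30-nt ss tails) 200 nM, ATP 2 mM final; pH 8.0, 2 mM MgCl2, 2.5 ug/ml poly(dI-dC); 15 min compound preincubation; discontinuous kinetic read over 2 h at RT.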
TDP1 block = qHTS Assay for Inhibitors of Tyrosyl-DNA Phosphodiesterase (TDP1) | recombinant TDP1, AlphaScreen DNA substrate cleavage | Potency, µM (highest dose often 130 µM), most hits filed as inhibitors | 350,000 compounds, 0.28% hits; note: nearly all actives have a fitted effect of over 40% in size
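Tdp1 1 nM final; 15 min RT w/ cpd; substrate 15 nM, 5 min; beads 10 ug/ml, 10 min; AlphaScreen read. Neg ctrl: no enzyme.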
RECQ1 inh conf = Confirmation qHTS Assay for Inhibitors of RecQ-Like Dna Helicase 1 (RECQ1) | shares compounds with RECQ1 inh-1 | RECQ1 helicase DNA unwinding, fluorescence | Potency, µM (titrated, usually from 229 µM), actives largely listed as inhibitors | 610 compounds, 28% hits | AID 2708, 2010; note: nearly all actives have a fitted effect of over 45% in size
RECQ1 ADP FP = Counterscreen for RECQ1 Inhibitors: ADP Fluorescence Polarization Displacement Assay. 530 compounds, 27% hits. Potency, µM (series often up to 228 µM), hits mostly inhibitors. shares compounds with RECQ1 inh-1. ADP fluorescence polarization displacement counterscreen; note: nearly all actives have a fitted effect of over 45% in size
RECQ1 inh-2 = Confirmation qHTS Assay for Inhibitors of RecQ-Like Dna Helicase 1 (RECQ1) - Round 2 Cherry Picks. shares compounds with RECQ1 inh-1. recombinant RECQ1 DNA unwinding, red fluorescence. Potency, µM (series often up to 119 µM), usual class: inhibitors. 1,100 compounds, 15% hits; note: nearly all actives have a fitted effect of over 50% in size
GCN5L2 inh-2 = qHTS Assay for Inhibitors of GCN5L2: Hit confirmation; shares compounds with GCN5L2 inh-1; GCN5L2 HAT, ThioGlo1 CoA fluorescence, 20 min; Potency, µM, hits mostly inhibitors; 140 compounds, 70% hits; AID 588347, 2011
Of the large screens only hits and unclear results are named; the others gave an inactive call (follow-up assays come after a bar, where shown); ! = not confirmed by another sample. Calls come from the whole dose curve; as a rule, active = well fitted curve in the direction sought with a large enough effect; inconclusive = small, poorly fitted or top-dose-only effect, or another doubt; inactive = no such curve, though single readings can be large; an effect the other way counts as inactive or inconclusive.

CCn1nc(/C=C/c2ccccc2)nc2c(=O)n(C)c(=O)nc1-2	none
c1ccc(C2N3CCCN23)cc1 (stereo unspecified)	RECQ1 inh-1 7.9µM | RECQ1 inh conf inactive | RECQ1 ADP FP inactive
C[C@H](CCC(=O)O)[C@H]1CC[C@@H]2[C@H]3[C@@H](CC[C@@]21C)[C@]1(C)CC[C@H](O)C[C@@H]1C[C@@H]3O	none
Cc1cc(C(C#N)c2ccc(Cl)cc2)c(Cl)cc1NC(=O)c1cc(I)cc(I)c1O (stereo unspecified)	GCN5L2 inh-1 10µM, BLM helicase inh inconclusive (no result: RECQ1 inh-1) | GCN5L2 inh-2 inconclusive
O=C(c1ccc2nc(-c3ccco3)c(-c3ccco3)nc2c1)N1CCC2(CC1)OCCO2	APEX1 inh inconclusive, BLM helicase inh 28µM, RECQ1 inh-1 13µM (no result: TDP1 block) | RECQ1 inh conf inactive | RECQ1 inh-2 inactive
O=c1[nH]c(=O)n([C@H]2C[C@H](O)[C@@H](CO)O2)cc1/C=C/Br	none (no result: BLM helicase inh)
Cn1c(CNC(=O)c2ccco2)nnc1SCC(=O)N1c2ccccc2Sc2ccccc21	GCN5L2 inh-1 inconclusive | RECQ1 inh conf inactive | RECQ1 ADP FP inactive
CCCCCc1cc(O)c2c(c1)OC(C)(C)C1CC=C(C)CC21 (stereo unspecified)	none (no result: APEX1 inh, RECQ1 inh-1, TDP1 block)
CCCCn1c(O)c(/C=C2/C=CC=N2)c(=O)[nH]c1=O	none
C/C=C(\C)C(=O)N[C@@H](c1ccccc1)[C@@H](O)C(=O)O[C@H]1C[C@@]2(O)[C@@H](OC(=O)c3ccccc3)C3[C@](C)(C(=O)[C@H](OC(C)=O)C(=C1C)C2(C)C)[C@@H](O)C[C@H]1OC[C@@]31OC(C)=O (stereo partly specified)	none
O=C(O)c1ccccc1-c1c2cc(Br)c(=O)cc-2oc2[c]([Hg])c(O)c(Br)cc12	GCN5L2 inh-1 3.2µM!, APEX1 inh 25µM, BLM helicase inh 16µM, RECQ1 inh-1 25µM | RECQ1 inh conf 11µM | RECQ1 ADP FP 0.2µM
CN1C2CCCC1CC(=O)C2	none
CCn1nc(-c2cccs2)nc2c(=O)n(C)c(=O)nc1-2	BLM helicase inh 1.1µM, RECQ1 inh-1 3.5µM | RECQ1 inh conf inconclusive | RECQ1 ADP FP inactive
CC(=O)CC(c1ccccc1)c1c(O)c2cc(O)ccc2oc1=O (stereo unspecified)	none
CCN(CC)c1ccc(CC2C(=O)N(C)C(=O)N(C)C2=O)cc1	RECQ1 inh-1 32µM | RECQ1 inh-2 45µM
CCCCn1c(N)c(C(=O)OCC2CCCO2)c2nc3ccccc3nc21 (stereo unspecified)	GCN5L2 inh-1 inconclusive, RECQ1 inh-1 inconclusive | RECQ1 inh-2 inactive
CCN1C(=O)C(=C2C=C(C)N(Cc3ccco3)C(C)=C2)C(=O)N(CC)C1=S	none

Source: PubChem (National Center for Advancing Translational Sciences (NCATS))
